FXIa inh mix: factor XIa (human) inhibition, mixture screen; P03951; purified FXIa, fluorogenic substrate, pooled mixtures; inhibition, % at 5 µM; 0.19% of 62,000 active;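 note: each value is inhibition by a whole ten-compound pool holding the compound; 0% = enzyme with no mixture and 100% = wells lacking enzyme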
Target sequence (P03951 19-387 limits assumed): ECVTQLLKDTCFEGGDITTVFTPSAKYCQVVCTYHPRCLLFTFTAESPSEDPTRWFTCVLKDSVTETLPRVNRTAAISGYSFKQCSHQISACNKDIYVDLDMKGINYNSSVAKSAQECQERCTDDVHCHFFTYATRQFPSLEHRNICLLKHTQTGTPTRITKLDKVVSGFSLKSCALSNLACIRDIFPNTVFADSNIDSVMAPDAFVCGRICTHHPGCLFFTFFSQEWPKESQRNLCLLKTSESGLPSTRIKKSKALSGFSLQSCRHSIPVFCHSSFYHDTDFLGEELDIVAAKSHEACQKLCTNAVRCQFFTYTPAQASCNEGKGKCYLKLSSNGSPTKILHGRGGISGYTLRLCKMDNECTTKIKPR
Target sequence (P03951 388-625 limits assumed): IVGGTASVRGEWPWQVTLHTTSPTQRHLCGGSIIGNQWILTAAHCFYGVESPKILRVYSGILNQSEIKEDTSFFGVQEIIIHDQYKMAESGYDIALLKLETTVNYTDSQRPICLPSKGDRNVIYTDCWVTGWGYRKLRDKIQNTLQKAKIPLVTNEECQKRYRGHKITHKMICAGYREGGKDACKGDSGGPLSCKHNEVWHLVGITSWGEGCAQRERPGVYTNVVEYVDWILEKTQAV
hDAT+cocaine: modulates human dopamine transporter uptake under cocaine. AID 449768. 1.3% of 110,000 active. B-score at 10 µM. LLC-PK1 hDAT cells, [14C]-dopamine uptake with cocaine IC80; actives deviate in either direction;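 active = Z score or B-score, a plate-position-corrected score, falls beyond the plate's 99.7% confidence bounds, in either direction; inactive = both scores lie inside the 99.7% bounds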;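 note: scored against the spread of the other compound wells on the same plate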
M1 agonist: M1 muscarinic receptor agonism | CHO-M1 cells, Fluo-4 calcium fluorescence, agonist mode; stronger effect = higher value | B-score at 10 µM | 3% of 64,000 active | AID 626;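 active = fluorescence rise, raw or as B-score row- and column-corrected plate score, outside the 99.7% band of its plate's samples, either direction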
FXIIa inh mix: factor XIIa (human) inhibition, mixture screen. P00748. purified FXIIa, fluorogenic substrate, pooled mixtures. inhibition, % at 5 µM. 0.2% of 62,000 active. AID 684;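 note: 0% = enzyme without compound and 100% = no enzyme blank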
M1 antagonist: antagonists of rat M1 muscarinic receptor | P08482 | 3.4% of 64,000 active | CHO-M1 cells, Fluo-4 calcium, ACh EC80 antagonist mode; stronger effect = lower value | B-score at 10 µM;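 active = calcium fluorescence response, raw or row-and-column corrected B-score, differing from the plate sample mean either way at a set confidence level, mostly lower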
D1 mod: allosterically modulates the human D1 dopamine receptor | P21728 | HEK293 D1, CRE-luciferase, dopamine EC30 potentiation; actives deviate in either direction | B-score at 10 µM | 5.9% of 58,000 active | AID 641;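 active = luminescence count or its row- and column-corrected plate score outside the 99.7% band of the plate's sample wells, on either side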
M1 ag confirm: confirmation of rat M1 muscarinic receptor agonists. shares compounds with M1 agonist. CHO-M1 cells, Fluo-4 calcium fluorescence, agonist mode; actives lie on both sides. fluorescence change (max-min) at 10 µM. 19% of 1,700 active. AID 1488;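 active = fluorescence change differs from the solvent-only DMSO control mean at a set confidence level in both duplicate runs; inconclusive = differs from solvent-only control mean in just one of two runs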;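 note: an EC20 dose of acetylcholine follows compound addition during the same imaging run; raw fluorescence intensity difference in instrument units with no normalization to controls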
M4 ag counter: counter-screen for M1 agonists: activity at rat M4 receptor. shares compounds with M1 agonist. CHO M4/Gqi5 cells, Fluo-4 calcium fluorescence, agonist mode; actives lie on both sides. fluorescence change (max-min) at 10 µM. 9% of 1,700 active. AID 1741;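 active = fluorescence change differing from the plate's solvent-only control wells at 99.7% confidence in both duplicates, whether higher or lower; inconclusive = differs from solvent controls in only one of two duplicates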
An asterisk follows results filed as active; ? = inconclusive; nt = no result shown. This is a sample that favours compounds with a hit; in the whole collection about 7.4% have one here. Cut-off read from the data, not from the text of the source, unless noted: active = inhibition above about 20% (passing the limit was not always enough); inactive = the rest.

SMILES	FXIa inh mix	hDAT+cocaine	M1 agonist	FXIIa inh mix	M1 antagonist	D1 mod	others
Cc1cc(C(=O)CNCc2ccco2)c(C)n1-c1ccc(F)cc1	-1	0.67	-1.3	7	0.68	nt
CCCC(OC(=O)CC1Sc2ccccc2NC1=O)C(=O)NCc1ccco1 (stereo not given)	3	-0.018	2.5*	3	1.2	nt	M1 ag confirm=-19;M4 ag counter=-31
C=C1CCN([C@H](C(=O)NCc2ccccc2)C(C)C)S(=O)(=O)c2ccccc21	nt	-0.5	nt	nt	nt	nt
COc1cc(OC)c2c(-c3ccccc3)cc(=O)oc2c1C(CC(=O)N1CCN(c2ccccc2)CC1)c1ccc(N(C)C)cc1 (stereo not given)	nt	0.97	nt	nt	nt	nt
CCOC(=O)N1CCN(C(=O)c2nn(-c3cc(OC)cc(OC)c3)c(=O)c3ccccc23)CC1	2	0.46	6.4*	-20	0.38	-1.7	M1 ag confirm=-2.2;M4 ag counter=?
Cc1csc2nc3ccccc3c(=O)n12	1	-1.2	0.84	1	-0.57	0.34
Nc1ccc2oc3ccc(N)cc3c(=O)c2c1	nt	0.0076	nt	nt	nt	nt
CC1CN(c2nc3ccccc3nc2C(C#N)C(=O)NC2CCCCC2)CC(C)O1 (stereo not given)	3	-0.014	41*	-16	0.1	0.71	M1 ag confirm=-31*;M4 ag counter=-62
Cc1ccc(Cl)cc1N1CCN(C(=O)C2CCC(=O)N2C(C)C)CC1 (stereo not given)	-2	nt	-0.48	-14	0.39	-0.15
CCOc1ccc(CC(=O)Nc2c(C(N)=O)oc3ccc(Br)cc23)cc1OCC	-3	-1.2	3.1*	7	-0.33	nt	M1 ag confirm=-19;M4 ag counter=-24
CCc1nc2sc3ccccc3c(=O)c2c(=O)n1CCOC	nt	0.66	nt	nt	nt	nt
Cc1ccc2c(c1)[nH]c1c(=O)n(CCN3CCNCC3)cnc12	-3	0.8	-2	-18	0.55	-0.35
CCN(CC)S(=O)(=O)c1cccc(-c2nnc(SCCOc3ccc(Cl)cc3)o2)c1	5	-0.76	-1.5	-9	0.053	-1.8
Cc1nc(NC2=NCN(Cc3ccco3)CN2)nc2ccccc12	3	nt	-0.055	-1	-2.9*	-0.29
COc1ccc(CCNC(=O)c2ccncc2)cc1OC	1	0.21	-0.31	11	-0.031	0.076
O=C(NC1CCCC1)c1sc(=S)n2c1[nH]c(=O)c1ccccc12	2	-1.2	0.56	4	-1.4	-2.1
Cc1nc(SCC(=O)NCc2ccco2)c2c3c(sc2n1)CCCC3	1	0.034	0.043	3	0.0085	nt
Cc1cc(C)n(C(CC(=O)O)C(=O)O)n1 (stereo not given)	6	0.45	0.61	-19	0.24	-0.31
CCCCn1nc(NC(=O)c2cccs2)c2cc3cc(OC)ccc3nc21	-10	0.73	6.4*	5	0.39	-1.2	M1 ag confirm=-24;M4 ag counter=-25
COc1ccc(S(=O)(=O)Cc2ccc(C(=O)N3CCN(c4ccc(Cl)cc4)CC3)o2)cc1	4	-0.32	2.3*	5	-0.46	-0.83	M1 ag confirm=-4.3;M4 ag counter=-10
O=C(COc1ccccc1)Nc1ccc(-c2nnc(-c3ccco3)o2)cc1	5	-1.1	0.19	2	-0.21	-0.23
CC(=O)Nc1ccc(S(=O)(=O)Nc2nc3ccccc3nc2Sc2nncn2C)cc1	5	-2.1	43*	10	0.3	0.33	M1 ag confirm=55*;M4 ag counter=12
COc1ccccc1NC(=O)CSCC(N)=O	4	-0.12	0.55	8	0.36	-0.49
CCOn1c(=O)c(-c2ccc(OC)cc2)[n+]([O-])c2ccccc21	4	-0.38	5.2*	2	-0.89	0.4	M1 ag confirm=?;M4 ag counter=-92
Cn1cc(C(=O)c2ccc(F)cc2)cc1-c1nc2ccccc2n1C	-20	0.88	3.2*	1	-2	-0.59	M1 ag confirm=-8.5;M4 ag counter=?
SMILES	FXIa inh mix	hDAT+cocaine	M1 agonist	FXIIa inh mix	M1 antagonist	D1 mod	others
COc1ccc2nc3c(cc2c1)c(NC(=O)C1CCCO1)nn3CC(C)C (stereo not given)	-2	1.1	4.3*	6	-0.82	-0.0025	M1 ag confirm=3.3;M4 ag counter=-23
O=C(Nc1ccc(N2CCN(C(=O)c3ccco3)CC2)c(Cl)c1)c1cc2ccccc2o1	-21	nt	nt	3	nt	-1.1
Cc1nc2ccc(NC(=O)c3c(-c4ccccc4)noc3C)cc2s1	5	-0.05	4.1*	6	0.89	-0.34	M1 ag confirm=-28;M4 ag counter=-31
CC(C)OCCCn1c(=N)c(C(N)=S)cc2c(=O)n3ccccc3nc21	nt	-0.013	4*	nt	-0.95	nt	M1 ag confirm=-11;M4 ag counter=?
O=C(Nc1ccc(CN2CCOCC2)cc1)c1cc2ccccc2oc1=O	5	nt	-0.88	-1	-0.91	-5.6*
Cc1cc(C(=O)N2CCN(S(C)(=O)=O)CC2)cs1	1	-0.54	-0.22	2	0.18	-0.56
CCCCCNc1nc2ccccc2nc1NS(=O)(=O)c1cccs1	nt	0.096	nt	nt	nt	nt
O=C(NCc1ccco1)c1cccn2c(=O)c3sccc3nc12	4	1.1	2.9*	4	-3.2*	5*	M1 ag confirm=-18;M4 ag counter=-60
COc1ccc(C2C3=C(CC(C)(C)CC3=O)Nc3c2c(=O)[nH]c(=O)n3Cc2ccccc2)cc1 (stereo not given)	9	-0.65	2.7*	-2	0.24	-1.7	M1 ag confirm=7.1;M4 ag counter=-35
CC(C)c1ccc(C(=O)Nc2ccc(N3CCOCC3)cc2)cc1	0	nt	nt	0	nt	0.67
O=C(C1CCCN(S(=O)(=O)c2cccc3cccnc23)C1)N1CCN(c2ccc(F)cc2)CC1 (stereo not given)	3	-0.23	2.7*	8	0.15	-2.3*	M1 ag confirm=?;M4 ag counter=?
CCOc1ccc(NC(=O)Nc2ccc3nccnc3c2)cc1	7	0.67	9.6*	-19	-0.85	-0.64	M1 ag confirm=-7.6;M4 ag counter=-49
CCOc1cc(C2C(C#N)=C(N)OC(C)=C2C(C)=O)cc(Br)c1O (stereo not given)	8	-1.2	23*	0	-0.027	0.32	M1 ag confirm=180*;M4 ag counter=170*
CCOC(=O)C1CCCN(c2ccc(NC(=O)c3snc4c(=O)[nH]c(C)nc34)cc2)C1 (stereo not given)	nt	0.51	nt	nt	nt	nt
COc1cc(C2C(C(=O)c3ccco3)=C(O)C(=O)N2CCc2ccccc2)ccc1O (stereo not given)	8	-3.3*	89*	30	-1.4	nt	M1 ag confirm=-9.4;M4 ag counter=-30
CC12CC(NC(=O)N1c1cccc(C(=O)NCc3ccc4c(c3)OCO4)c1)c1cc(Cl)ccc1O2 (stereo not given)	4	-0.15	2.2*	-17	-0.72	-0.041	M1 ag confirm=?;M4 ag counter=-50
OCc1cc(CO)c(O)c(CCc2ccccc2)n1	0	-0.043	0.63	-13	0.87	-2
CCOC(=O)N1CCC(n2c(SCC(=O)NCc3ccccc3)nc3ccccc3c2=O)CC1	-9	1.4	3.6*	2	-1	nt	M1 ag confirm=-6.3;M4 ag counter=-11
Cc1ccccc1Nc1cc2ccccc2c(=O)[nH]1	7	-1.7	17*	3	1.6	0.88	M1 ag confirm=64*;M4 ag counter=44
O=C(OCc1cccs1)c1ccccc1NS(=O)(=O)c1ccc2c(c1)OCCO2	6	0.92	4*	13	1	2.4	M1 ag confirm=-12;M4 ag counter=-48

Compound activity (PubChem)
